Experimental data: PubChem BioAssay (EPA / NIEHS)
The source made the active and inactive calls. How the source made its calls: active means hit-call score of the fitted dose curve at least 0.9, where 1 is the maximum; inactive means score below 0.9.

Tests used:
[1] = BSK_hDFCGF_SRB: Viability Assessment in the BioMAP Diversity Plus: hDFCGF Assay (AID 2283061); settings: primary human foreskin fibroblasts;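 further: cells exposed to compound for 24 h before the read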
Outline: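 Readout is SRB absorbance at 560 nm, reflecting total protein in parallel cultures of human foreskin fibroblasts harvested 24 h after chemical dosing. Activity was fitted bidirectionally relative to DMSO.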

[2] = read-out: TIMP metallopeptidase inhibitor 1 (TIMP1), TIMP1 (gene 7076); experiment: BSK_hDFCGF_TIMP1: BioMAP Diversity Plus: hDFCGF Assay for TIMP metallopeptidase inhibitor 1 (TIMP1) Biomarker Activity (AID 2283062); settings: primary human foreskin fibroblasts; actives raise or lower the signal
Outline: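 Human skin fibroblasts (primary), hDFCGF system; compound exposure 24 h; TIMP-1 by ELISA; bidirectional fit vs DMSO negative control; overt cytotoxicity by SRB in parallel wells.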

[3] = read-out: Monokine induced gamma interferon (MIG), CXCL9 (gene 4283); experiment: BSK_hDFCGF_MIG: BioMAP Diversity Plus: hDFCGF Assay for Monokine induced gamma interferon (MIG) Biomarker Activity (AID 2283063); settings: primary human foreskin fibroblasts; actives raise or lower the signal
Outline: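 Chemicals were added to primary human foreskin fibroblast cultures, which were sampled 24 h later. MIG levels were then quantified by ELISA and responses fitted in both directions relative to DMSO.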

[4] = read-out: Matrix Metallopeptidase 1 (MMP1), MMP1 (gene 4312); experiment: BSK_hDFCGF_MMP1: BioMAP Diversity Plus: hDFCGF Assay for Matrix Metallopeptidase 1 (MMP1) Biomarker Activity (AID 2283064); settings: primary human foreskin fibroblasts; actives raise or lower the signal
Outline: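 Primary human foreskin fibroblasts in the hDFCGF system were dosed with test chemical, and MMP1 was measured by ELISA 24 h later. Values come from bidirectional curve fitting against the DMSO baseline.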

[5] = read-out: Vascular cell adhesion molecule 1 (VCAM1), VCAM1 (gene 7412); experiment: BSK_hDFCGF_VCAM1: BioMAP Diversity Plus: hDFCGF Assay for Vascular cell adhesion molecule 1 (VCAM1) Biomarker Activity (AID 2283065); settings: primary human foreskin fibroblasts; actives raise or lower the signal;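 on AC50: VCAM-1 protein level quantified by ELISA after 24 h chemical exposure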
Outline: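 Human foreskin fibroblast primary cells, chemical exposure 24 h; VCAM-1 by ELISA; bidirectional fit, DMSO = negative control/baseline.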

[6] = read-out: Plasminogen activator inhibitor-1 (PAI1), SERPINE1 (gene 5054); experiment: BSK_hDFCGF_PAI1: BioMAP Diversity Plus: hDFCGF Assay for Plasminogen activator inhibitor-1 (PAI1) Biomarker Activity (AID 2283066); settings: primary human foreskin fibroblasts; actives raise or lower the signal
Outline: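 Human foreskin fibroblasts in the hDFCGF system were dosed with compound for 24 h; PAI-1 was quantified by ELISA. Bidirectional curve fitting used DMSO as negative control and baseline.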

[7] = read-out: Intercellular Adhesion Molecule 1 (ICAM1), ICAM1 (gene 3383); experiment: BSK_KF3CT_ICAM1: BioMAP Diversity Plus: KF3CT Assay for Intercellular Adhesion Molecule 1 (ICAM1) Biomarker Activity (AID 2283067); settings: primary human keratinocytes with fibroblasts; actives raise or lower the signal
Outline: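 ICAM-1 levels are measured by ELISA 24 h after dosing a primary human co-culture of keratinocytes and foreskin fibroblasts. Activity in either direction is fitted relative to DMSO vehicle.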

[8] = read-out: Interferon-gamma inducible Protein 10 (IP10), CXCL10 (gene 3627); experiment: BSK_KF3CT_IP10: BioMAP Diversity Plus: KF3CT Assay for Interferon-gamma inducible Protein 10 (IP10) Biomarker Activity (AID 2283068); settings: primary human keratinocytes with fibroblasts; actives raise or lower the signal
Outline: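 In a primary skin co-culture of keratinocytes and fibroblasts, IP-10 is quantified by ELISA at 24 h after dosing. SRB staining of parallel wells monitors overt toxicity. Curves are fitted both directions against DMSO.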

[9] = BSK_KF3CT_SRB: Viability Assessment in the BioMAP Diversity Plus: KF3CT Assay (AID 2283069); settings: primary human keratinocytes with fibroblasts;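 further: total protein by sulforhodamine B staining as a cytotoxicity measure; read 24 h after compound addition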
Outline: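 Human primary keratinocyte plus foreskin fibroblast co-culture exposed to chemicals for 24 h. Total protein measured by 0.1% sulforhodamine B staining after 10% TCA fixation, read at 560 nm; bidirectional fitting versus DMSO baseline.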

[10] = read-out: Interleukin-1 alpha (IL1a), IL1A (gene 3552); experiment: BSK_KF3CT_IL1a: BioMAP Diversity Plus: KF3CT Assay for Interleukin-1 alpha (IL1a) Biomarker Activity (AID 2283070); settings: primary human keratinocytes with fibroblasts; actives raise or lower the signal
Outline: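 Human keratinocyte plus foreskin fibroblast primary co-culture, sampled 24 h after chemical dosing. IL-1a measured by ELISA; responses fitted bidirectionally against DMSO baseline (negative control), so gain or loss of signal both count.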

[11] = read-out: TIMP metallopeptidase inhibitor 2 (TIMP2), TIMP2 (gene 7077); experiment: BSK_KF3CT_TIMP2: BioMAP Diversity Plus: KF3CT Assay for TIMP metallopeptidase inhibitor 2 (TIMP2) Biomarker Activity (AID 2283071); settings: primary human keratinocytes with fibroblasts; actives raise or lower the signal
Outline: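 Human primary keratinocyte/foreskin fibroblast co-culture dosed with chemical and sampled at 24 h. TIMP-2 levels quantified by ELISA; bidirectional fitting against DMSO negative control as baseline.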

[12] = read-out: Transforming growth factor beta 1 (TGFb1), TGFB1 (gene 7040); experiment: BSK_KF3CT_TGFb1: BioMAP Diversity Plus: KF3CT Assay for Transforming growth factor beta 1 (TGFb1) Biomarker Activity (AID 2283072); settings: primary human keratinocytes with fibroblasts; actives raise or lower the signal
Outline: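 Human keratinocyte plus foreskin fibroblast primary co-culture, dosed with chemical for 24 h. TGF-b1 quantified by ELISA. Activity fitted bidirectionally against DMSO negative control as baseline.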

[13] = read-out: C-C motif chemokine 2 (Homo sapiens) (UniProt P13500); experiment: BSK_KF3CT_MCP1: BioMAP Diversity Plus: KF3CT Assay for Monocyte Chemoattractant Protein 1 (MCP1/CCL2) Biomarker Activity (AID 2283073); settings: primary human keratinocytes with fibroblasts; actives raise or lower the signal
Outline: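 ELISA readout of MCP-1 after 24 h chemical dosing of a human skin primary co-culture of keratinocytes and foreskin fibroblasts. Activity was fitted in both directions against DMSO.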

[14] = read-out: Matrix Metallopeptidase 9 (MMP9), MMP9 (gene 4318); experiment: BSK_KF3CT_MMP9: BioMAP Diversity Plus: KF3CT Assay for Matrix Metallopeptidase 9 (MMP9) Biomarker Activity (AID 2283074); settings: primary human keratinocytes with fibroblasts; actives raise or lower the signal;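 on AC50: MMP9 protein level quantified by ELISA in the co-culture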
Outline: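 Keratinocyte plus foreskin fibroblast human primary skin co-culture was dosed with chemical and MMP-9 was quantified by ELISA 24 h later. Bidirectional curve fitting used DMSO as negative control and activity baseline.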

[15] = read-out: urokinase plasminogen activator (uPA), PLAU (gene 5328); experiment: BSK_KF3CT_uPA: BioMAP Diversity Plus: KF3CT Assay for urokinase plasminogen activator (uPA) Biomarker Activity (AID 2283075); settings: primary human keratinocytes with fibroblasts; actives raise or lower the signal
Outline: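 Human keratinocyte plus foreskin fibroblast primary co-culture exposed to chemical for 24 h. uPA levels were quantified by ELISA, and activity was fitted bidirectionally against a DMSO negative-control baseline.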

[16] = read-out: CD40, CD40 (gene 958); experiment: BSK_LPS_CD40: BioMAP Diversity Plus: LPS Assay for CD40 Biomarker Activity (AID 2283076); settings: primary human HUVEC with PBMC; actives raise or lower the signal
Outline: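 Cells were dosed, incubated 24 h, then assayed for CD40 by ELISA. Gain or loss of signal was analysed relative to DMSO controls. The culture paired human umbilical vein endothelium with peripheral blood mononuclear cells.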

[17] = read-out: E-selectin (Homo sapiens) (UniProt P16581); experiment: BSK_LPS_Eselectin: BioMAP Diversity Plus: LPS Assay for Eselectin Biomarker Activity (AID 2283077); settings: primary human HUVEC with PBMC; actives raise or lower the signal
Outline: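 Primary human vascular co-culture (endothelium plus PBMC) was dosed with chemical, then E-selectin quantified by ELISA at 24 h. Endpoint values derive from bidirectional curve fitting relative to DMSO.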

[18] = read-out: Interleukin-8 (IL8), CXCL8 (gene 3576); experiment: BSK_LPS_IL8: BioMAP Diversity Plus: LPS Assay for Interleukin-8 (IL8) Biomarker Activity (AID 2283078); settings: primary human HUVEC with PBMC; actives raise or lower the signal
Outline: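 Readout is IL-8 by ELISA, taken 24 h after compounds were added to LPS-stimulated endothelial/PBMC co-cultures. Both increases and decreases relative to DMSO control were scored through bidirectional fitting.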

[19] = BSK_LPS_SRB: Viability Assessment in the BioMAP Diversity Plus: LPS Assay (AID 2283079); settings: primary human HUVEC with PBMC;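 further: total protein by sulforhodamine B absorbance as a cytotoxicity measure; measured one day after compound addition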
Outline: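 Readout is SRB absorbance at 560 nm (0.1% stain, TCA-fixed parallel cultures) as a total-protein cytotoxicity measure. Cells: primary human umbilical vein endothelium plus peripheral blood mononuclear cells, 24 h after chemical exposure; DMSO served as baseline.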

[20] = read-out: Interleukin-1 alpha (IL1a), IL1A (gene 3552); experiment: BSK_LPS_IL1a: BioMAP Diversity Plus: LPS Assay for Interleukin-1 alpha (IL1a) Biomarker Activity (AID 2283080); settings: primary human HUVEC with PBMC; actives raise or lower the signal
Outline: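 ELISA read-out of IL-1 alpha from a human primary vascular co-culture (endothelium plus PBMC) under LPS, sampled 24 hours post-dosing. Activity was fitted in both directions relative to DMSO controls.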

Measured: AC50

Chain of E-selectin (Homo sapiens) (P16581 whole entry, looked up): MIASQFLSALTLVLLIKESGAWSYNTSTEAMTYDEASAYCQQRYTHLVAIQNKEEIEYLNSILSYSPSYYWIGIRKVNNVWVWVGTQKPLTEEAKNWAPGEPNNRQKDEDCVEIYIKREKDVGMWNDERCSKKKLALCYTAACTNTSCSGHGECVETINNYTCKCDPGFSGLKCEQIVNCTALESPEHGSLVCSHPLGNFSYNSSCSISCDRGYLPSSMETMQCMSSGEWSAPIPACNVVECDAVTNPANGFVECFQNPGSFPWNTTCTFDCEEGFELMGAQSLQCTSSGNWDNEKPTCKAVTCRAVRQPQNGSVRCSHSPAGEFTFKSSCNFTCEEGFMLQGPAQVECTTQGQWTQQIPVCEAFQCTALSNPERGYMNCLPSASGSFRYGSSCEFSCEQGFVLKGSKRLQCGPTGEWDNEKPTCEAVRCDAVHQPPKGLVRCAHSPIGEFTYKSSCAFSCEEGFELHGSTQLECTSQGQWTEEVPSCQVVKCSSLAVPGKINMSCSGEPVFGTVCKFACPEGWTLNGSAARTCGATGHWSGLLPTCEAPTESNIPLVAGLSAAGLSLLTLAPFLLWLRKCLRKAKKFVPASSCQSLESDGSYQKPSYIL

CCc1nn(C2CCCCC2)c2cc(C3(C#N)CCC(C(=O)O)CC3)ccc12 (stereo not given)
active: [1] 4.51 µM | [2] 3.54 µM | [3] 20 µM | [4] 8.18 µM | [5] 7.89 µM | [6] 5.35 µM | [8] 28.1 µM | [11] 11.5 µM | [13] 20 µM | [14] 8.4 µM | [15] 11.3 µM | [16] 2.51 µM | [17] 16.1 µM | [18] 20 µM | [19] 4.2 µM | [20] 1.15 µM
inactive: [7] | [9] | [10] | [12]

O=[N+]([O-])c1ccc(O)cc1
inactive: [1] | [2] | [3] | [4] | [5] | [6] | [7] | [8] | [9] | [10] | [11] | [12] | [13] | [14] | [15] | [16] | [17] | [18] | [19] | [20]

O=C(O)c1ccccc1C(c1ccc(O)cc1)c1ccc(O)cc1
inactive: [1] | [2] | [3] | [4] | [5] | [6] | [7] | [8] | [9] | [10] | [11] | [12] | [13] | [14] | [15] | [16] | [17] | [18] | [19] | [20]

c1ccc2c(c1)Cc1ccccc1-2
inactive: [1] | [2] | [3] | [4] | [5] | [6] | [7] | [8] | [9] | [10] | [11] | [12] | [13] | [14] | [15] | [16] | [17] | [18] | [19] | [20]

COc1ccc([N+](=O)[O-])cc1N
inactive: [1] | [2] | [3] | [4] | [5] | [6] | [7] | [8] | [9] | [10] | [11] | [12] | [13] | [14] | [15] | [16] | [17] | [18] | [19] | [20]

COCC(C)OCC(C)O (stereo not given)
inactive: [1] | [2] | [3] | [4] | [5] | [6] | [7] | [8] | [9] | [10] | [11] | [12] | [13] | [14] | [15] | [16] | [17] | [18] | [19] | [20]

Oc1cc2ccccc2c2ccccc12
active: [1] 3.24 µM | [2] 3.41 µM | [3] 2.78 µM | [4] 2.93 µM | [5] 2.07 µM | [6] 2.4 µM | [7] 6.96 µM | [8] 7.34 µM | [10] 6 µM | [11] 7.99 µM | [12] 6.02 µM | [13] 6.26 µM | [14] 5.66 µM | [15] 7.13 µM | [16] 5.93 µM | [17] 11.1 µM | [18] 12.6 µM | [19] 12.1 µM | [20] 7.63 µM
inactive: [9]

CCCCCCCCCCCCc1ccccc1S(=O)(=O)O
active: [1] 6.52 µM | [2] 11.9 µM | [3] 11.7 µM | [4] 7.55 µM | [5] 11.6 µM | [6] 6.87 µM | [7] 31.5 µM | [8] 13 µM | [9] 12.8 µM | [10] 29.9 µM | [11] 13.3 µM | [12] 12.4 µM | [13] 24.3 µM | [14] 12 µM | [15] 28 µM
inactive: [16] | [17] | [18] | [19] | [20]

OC1CCC(C2CCCCC2)CC1 (stereo not given)
inactive: [1] | [2] | [3] | [4] | [5] | [6] | [7] | [8] | [9] | [10] | [11] | [12] | [13] | [14] | [15] | [16] | [17] | [18] | [19] | [20]

CCCCCCCC(=O)O
inactive: [1] | [2] | [3] | [4] | [5] | [6] | [7] | [8] | [9] | [10] | [11] | [12] | [13] | [14] | [15] | [16] | [17] | [18] | [19] | [20]

CC[C@H](C)[C@@H](C(=O)O)n1sc2ccccc2c1=O
inactive: [1] | [2] | [3] | [4] | [5] | [6] | [7] | [8] | [9] | [10] | [11] | [12] | [13] | [14] | [15] | [16] | [17] | [18] | [19]
active: [20] 25.9 µM
